Assay [1] in a line: qHTS assay to identify small molecule antagonists of the sonic hedgehog signaling (Shh) pathway (AID 1259369). Note: nearly all actives have a fitted effect of over 45% in size. Note: potency is the fitted concentration of half-maximal effect. Summed up: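 Conditioned medium drives Shh signalling in 3T3Gli1-Luc cells; compounds in DMSO co-applied, 24hr at 37 C, then luciferase luminescence.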
A general note: qHTS replaces the single test concentration by a dilution series.

The target of assay [2] is Estrogen receptor beta (Homo sapiens) (UniProt Q92731). As to the kind of experiment: qHTS assay to identify small molecule agonists of the estrogen receptor beta (ER-beta) signaling pathway (AID 1259377; active = well fitted activation curve with a large enough effect in the signal ratio in the repeat runs, not every such curve was filed as active; the % refers to the signal ratio). Summed up:
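qHTS in ER-beta-UAS-bla HEK293T cells: 6 hr settling, then 16 hr compound at 37C, then LiveBLAzer substrate 2 h at RT before fluorescence reading.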

Assay [3] has the same target. As to the kind of experiment: qHTS assay to identify small molecule antagonists of the estrogen receptor beta (ER-beta) signaling pathway (AID 1259378; active = well fitted inhibition curve with a large enough effect in the signal ratio in the repeat runs, not every such curve was filed as active; the % refers to the signal ratio). Summed up: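 ER-beta-UAS-bla HEK293T (GripTite) cells in 2% charcoal-stripped FBS medium were preincubated 6 hr at 37C, dosed with compound, then stimulated with 1 nM E2 (final) for 16 hr; beta-lactamase reporter read by B/G FRET fluorescence after 2 hr substrate loading.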

The nature of assay [4]: qHTS assay to identify small molecule agonists of the androgen receptor (AR) signaling pathway in the presence of an antagonist - cell viability counter screen (AID 1259379; active = well fitted curve in the direction sought with a large enough effect in the repeat runs; an effect the other way counts as inactive or inconclusive;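 note: MDA-kb2 human breast cancer cells carrying an MMTV luciferase reporter; series mostly up to about 92 µM; nearly all actives have a fitted effect of over 25% in size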). An outline of the steps: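 A CellTiter-Fluor read-out measured viability of MDA-kb2 reporter cells (MMTV promoter with AR and GR response elements). Treatment: nilutamide 3.0uM final with compounds at 15 concentrations, 16 hr, 37C, 0% CO2.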

Assay [5] is described as follows: qHTS assay to identify small molecule agonists of the estrogen receptor beta (ER-beta) signaling pathway - cell viability counter screen (AID 1259380; active = well fitted curve in the direction sought with a large enough effect in the repeat runs; an effect the other way counts as inactive or inconclusive; note: nearly all actives have a fitted effect of over 30% in size). An outline of the steps: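 Cells used were ER-beta-UAS-bla HEK293T in medium with 2% charcoal-stripped FBS. They were treated for 16 hr at 37C. Viability came from CellTiter-Glo luminescence.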
Assay [6] is described as follows: qHTS assay to identify small molecule antagonists of the estrogen receptor beta (ER-beta) signaling pathway - cell viability counter screen (AID 1259382; active = well fitted curve in the direction sought with a large enough effect in the repeat runs; an effect the other way counts as inactive or inconclusive; note: series mostly up to about 92 µM; nearly all actives have a fitted effect of over 55% in size). Summed up:
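Agonist-stimulated (1nM E2) ER-beta-UAS-bla HEK293T cells are incubated with library compounds for 16 hr at 37C. Cell viability is then assessed in the reporter-assay wells by adding CellTiter-Glo and reading luminescence after 30 min.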

Assay [7] has as its target Estrogen receptor (Homo sapiens) (UniProt P03372). As to the kind of experiment: qHTS assay to identify small molecule agonists of the estrogen receptor alpha (ER-alpha) signaling pathway in the presence of an antagonist (AID 1259383). Note: top concentration of the series differs between compounds; nearly all actives have a fitted effect of over 15% in size. An outline of the steps:
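Using VM7Luc4E2 cells seeded 24hr before treatment, antagonist ICI-182,780 (10.0nM final) was added, followed by compounds at 15 concentrations. Plates incubated 22hr; ONE-Glo luminescence quantified reporter activity.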

Assay [8] in a line: qHTS assay to identify small molecule agonists or antagonists of the thyroid stimulating hormone receptor (TSHR) signaling pathway - wild type cell line counter screen (AID 1259384). An outline of the steps: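 Wild-type HEK293 cells were plated 18 h at 37 C/5% CO2, pin-dosed with compound plus Ro20-1724 medium, held 30 min at room temperature, then given cAMP-d2 and anti-cAMP-cryptate; fluorescence was read after 1 h. Fifteen concentrations, triplicate.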

The target of assay [9] is Thyrotropin receptor (Homo sapiens) (UniProt P16473). As to the kind of experiment: qHTS assay to identify small molecule antagonists of the thyroid stimulating hormone receptor (TSHR) signaling pathway (AID 1259385). Note: nearly all actives have a fitted effect of over 20% in size. Summed up:
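TSHR-HEK293 cells were plated and held 18 h at 37C/5% CO2, then given compound plus Ro20-1724 and stimulated with TSH at 1.5 ng/mL final. After 30 min at room temperature, cAMP was detected with cAMP-d2/anti-cAMP-cryptate (1 h) by fluorescence.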

The nature of assay [10]: qHTS assay to identify small molecule agonists of the estrogen receptor alpha (ER-alpha) signaling pathway in the presence of an antagonist - cell viability counter screen (AID 1259386; active = well fitted curve in the direction sought with a large enough effect in the repeat runs; an effect the other way counts as inactive or inconclusive;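 note: cells exposed to compounds for 22 h at 37 °C before the viability read; nearly all actives have a fitted effect of over 30% in size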; note: potency is the fitted concentration of half-maximal effect). An outline of the steps: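 ICI-182,780 at 10.0nM final accompanies the compound titration (15 concentrations, 22hr, 37C) on VM7Luc4E2 cells. The CellTiter-Fluor fluorescence readout runs in the same wells as the luciferase assay.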

Assay [11] has as its target Progesterone receptor (Homo sapiens) (UniProt P06401). As to the kind of experiment: qHTS assay to identify small molecule agonists of the progesterone receptor (PR) signaling pathway (AID 1346784). Note: nearly all actives have a fitted effect of over 30% in size. Summed up: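 Fluorescence from LiveBLAzer B/G FRET substrate cleavage (2 hr, RT) reported PR activation in PR-UAS-bla HEK 293T cells treated 16 hr at 37C/5% CO2 with compounds; medium contained 2% charcoal-stripped FBS.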

The nature of assay [12]: qHTS assay to identify small molecule antagonists of the progesterone receptor (PR) signaling pathway - cell viability counter screen (AID 1346798; active = well fitted curve in the direction sought with a large enough effect in the repeat runs; an effect the other way counts as inactive or inconclusive; note: series mostly up to about 92 µM; nearly all actives have a fitted effect of over 50% in size). An outline of the steps:
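CellTiter-Glo luminescence; PR-UAS-bla HEK293T, 3,000 cells/well; compound + R5020, 16 hr, 37C/5% CO2; 30 min RT before read.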

The nature of assay [13]: qHTS assay to identify small molecule agonists of the progesterone receptor (PR) signaling pathway - cell viability counter screen (AID 1346799). Note: nearly all actives have a fitted effect of over 45% in size. An outline of the steps:
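In parallel with the beta-lactamase readout, cytotoxicity toward PR-UAS-bla HEK293T cells was measured by CellTiter-Glo luminescence following 16 hr compound incubation in 2% charcoal-stripped FBS medium.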

The nature of assay [14]: qHTS assay to identify small molecule agonists of the TGF-beta/Smad signaling pathway - cell viability counter screen (AID 1346829; active = well fitted curve in the direction sought with a large enough effect in the repeat runs; an effect the other way counts as inactive or inconclusive; note: top concentration of the series differs between compounds; nearly all actives have a fitted effect of over 45% in size). Summed up: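 In parallel with the Smad reporter read, viability of HEK 293T cells stably carrying SBE-bla is quantified by ATP luminescence following 5 hr compound treatment.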
Assay [15] can be described thus: qHTS assay to identify small molecule agonists of the TGF-beta/Smad signaling pathway (AID 1346859; active = well fitted activation curve with a large enough effect in the signal ratio in the repeat runs, not every such curve was filed as active; the % refers to the signal ratio; note: series mostly up to about 77 µM). An outline of the steps:
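After overnight seeding, SBE-bla HEK 293T cells are dosed with compounds in DMSO and kept 5 hr at 37 C, 5% CO2. LiveBLAzer-type FRET substrate is then applied for 2 hr at room temperature.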

The target in assay [16] is Thyrotropin-releasing hormone receptor (Homo sapiens) (UniProt P34981). As to the kind of experiment: qHTS assay to identify small molecule antagonists of the thyrotropin-releasing hormone receptor (TRHR) signaling pathway (AID 1346877; active = well fitted inhibition curve with a large enough effect in the repeat runs, not every such curve was filed as active; note: series mostly up to about 51 µM). An outline of the steps: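 Screening used HEK293 cells engineered with TRHR, with a brief 5 min room-temperature compound exposure preceding addition of TRH to 1 nM. The read-out was kinetic calcium-dye fluorescence, concentration-response from 15 doses in triplicate.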

Assay [17] shares this target. As to the kind of experiment: qHTS assay to identify small molecule agonists of the thyrotropin-releasing hormone receptor (TRHR) signaling pathway (AID 1346891).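 Note: HEK293 cells expressing TRHR with calcium dye readout; series mostly up to about 58 µM.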 Summed up:
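Compounds were tested as agonists at 15 concentrations, in triplicate, on TRHR-Hek293 cells; calcium-sensitive dye fluorescence was recorded for 3 min following addition.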

Assay [18] addresses Androgen receptor (Homo sapiens) (UniProt P10275). Kind of assay: qHTS assay to identify small molecule agonists of the androgen receptor (AR) signaling pathway in the presence of an antagonist (AID 1259381). Note: nearly all actives have a fitted effect of over 15% in size. Summed up: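 Using human MDA-kb2 cells with an MMTV promoter–luciferase construct (AR and GR response elements), agonist activity is scored under 3.0uM nilutamide (final) co-treatment; 16hr incubation, 37C, luminescence readout via ONE-Glo.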

Assay [19] addresses Progesterone receptor (Homo sapiens) (UniProt P06401). Kind of assay: qHTS assay to identify small molecule antagonists of the progesterone receptor (PR) signaling pathway (AID 1346795; active = well fitted inhibition curve with a large enough effect in the signal ratio in the repeat runs, not every such curve was filed as active; the % refers to the signal ratio). An outline of the steps: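 Fluorescence intensity measured 2 hr after adding beta-lactamase FRET substrate to PR-UAS-bla HEK293T cells that had been co-treated 16 hr with compound and 1 nM R5020 (final concentration) in 2% charcoal-stripped FBS.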

Assay [20] can be described thus: qHTS assay to identify small molecule antagonists of the TGF-beta/Smad signaling pathway - cell viability counter screen (AID 1346824; active = well fitted curve in the direction sought with a large enough effect in the repeat runs; an effect the other way counts as inactive or inconclusive; note: nearly all actives have a fitted effect of over 50% in size). Summed up:
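SBE-bla HEK 293T cells were plated overnight at 37 C, then given compounds in DMSO plus TGF-beta1 (added as 0.25 ng/mL solution) for 5 hr. After the bla read, CellTiter-Glo was added to the same wells and luminescence read after 30 min at room temperature.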

Inconclusive results are not listed. Activity calls are given as the source filed them. Unless noted, calls come from the whole dose curve.

Androgen receptor (Homo sapiens), sequence (P10275 whole entry, looked up): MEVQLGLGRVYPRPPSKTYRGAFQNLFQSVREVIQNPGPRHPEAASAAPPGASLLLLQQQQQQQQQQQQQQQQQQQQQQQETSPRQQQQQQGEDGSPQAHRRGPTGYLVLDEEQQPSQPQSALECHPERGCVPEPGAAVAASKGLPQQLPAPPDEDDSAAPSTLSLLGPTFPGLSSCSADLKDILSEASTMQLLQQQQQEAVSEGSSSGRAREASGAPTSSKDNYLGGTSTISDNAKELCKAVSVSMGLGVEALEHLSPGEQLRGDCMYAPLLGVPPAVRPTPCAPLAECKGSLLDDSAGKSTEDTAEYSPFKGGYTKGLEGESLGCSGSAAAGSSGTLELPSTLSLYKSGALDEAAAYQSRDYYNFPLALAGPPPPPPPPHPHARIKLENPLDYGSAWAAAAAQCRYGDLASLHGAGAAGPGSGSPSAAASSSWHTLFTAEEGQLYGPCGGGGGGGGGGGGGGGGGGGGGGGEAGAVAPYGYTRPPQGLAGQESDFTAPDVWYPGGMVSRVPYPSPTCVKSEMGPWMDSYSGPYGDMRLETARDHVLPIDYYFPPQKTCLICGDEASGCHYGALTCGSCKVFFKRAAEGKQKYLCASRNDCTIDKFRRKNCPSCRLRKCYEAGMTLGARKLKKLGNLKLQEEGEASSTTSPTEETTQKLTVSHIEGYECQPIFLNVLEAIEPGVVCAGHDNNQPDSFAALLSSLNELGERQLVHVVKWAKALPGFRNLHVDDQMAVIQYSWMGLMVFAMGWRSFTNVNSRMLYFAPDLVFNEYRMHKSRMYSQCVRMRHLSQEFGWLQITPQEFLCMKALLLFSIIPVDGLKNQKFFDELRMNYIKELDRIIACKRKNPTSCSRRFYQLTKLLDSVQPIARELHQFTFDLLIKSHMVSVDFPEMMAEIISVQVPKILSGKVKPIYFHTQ
Estrogen receptor (Homo sapiens), sequence (P03372 whole entry, looked up): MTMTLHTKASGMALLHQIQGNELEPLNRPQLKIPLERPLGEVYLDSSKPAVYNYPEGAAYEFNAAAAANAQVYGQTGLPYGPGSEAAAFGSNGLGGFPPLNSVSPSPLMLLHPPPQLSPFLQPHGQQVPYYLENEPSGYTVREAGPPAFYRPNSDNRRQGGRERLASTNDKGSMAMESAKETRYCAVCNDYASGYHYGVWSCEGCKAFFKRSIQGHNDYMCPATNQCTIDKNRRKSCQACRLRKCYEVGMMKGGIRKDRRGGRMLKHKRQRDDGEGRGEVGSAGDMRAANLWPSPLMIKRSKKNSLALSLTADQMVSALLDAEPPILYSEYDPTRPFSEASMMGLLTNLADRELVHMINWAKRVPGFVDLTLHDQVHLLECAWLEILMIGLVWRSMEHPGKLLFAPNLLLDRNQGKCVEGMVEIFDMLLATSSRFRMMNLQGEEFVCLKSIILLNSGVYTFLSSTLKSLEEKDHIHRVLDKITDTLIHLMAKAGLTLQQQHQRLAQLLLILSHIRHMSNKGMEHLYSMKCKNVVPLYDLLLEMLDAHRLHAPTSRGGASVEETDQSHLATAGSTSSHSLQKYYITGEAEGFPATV
Progesterone receptor (Homo sapiens), sequence (P06401 whole entry, looked up): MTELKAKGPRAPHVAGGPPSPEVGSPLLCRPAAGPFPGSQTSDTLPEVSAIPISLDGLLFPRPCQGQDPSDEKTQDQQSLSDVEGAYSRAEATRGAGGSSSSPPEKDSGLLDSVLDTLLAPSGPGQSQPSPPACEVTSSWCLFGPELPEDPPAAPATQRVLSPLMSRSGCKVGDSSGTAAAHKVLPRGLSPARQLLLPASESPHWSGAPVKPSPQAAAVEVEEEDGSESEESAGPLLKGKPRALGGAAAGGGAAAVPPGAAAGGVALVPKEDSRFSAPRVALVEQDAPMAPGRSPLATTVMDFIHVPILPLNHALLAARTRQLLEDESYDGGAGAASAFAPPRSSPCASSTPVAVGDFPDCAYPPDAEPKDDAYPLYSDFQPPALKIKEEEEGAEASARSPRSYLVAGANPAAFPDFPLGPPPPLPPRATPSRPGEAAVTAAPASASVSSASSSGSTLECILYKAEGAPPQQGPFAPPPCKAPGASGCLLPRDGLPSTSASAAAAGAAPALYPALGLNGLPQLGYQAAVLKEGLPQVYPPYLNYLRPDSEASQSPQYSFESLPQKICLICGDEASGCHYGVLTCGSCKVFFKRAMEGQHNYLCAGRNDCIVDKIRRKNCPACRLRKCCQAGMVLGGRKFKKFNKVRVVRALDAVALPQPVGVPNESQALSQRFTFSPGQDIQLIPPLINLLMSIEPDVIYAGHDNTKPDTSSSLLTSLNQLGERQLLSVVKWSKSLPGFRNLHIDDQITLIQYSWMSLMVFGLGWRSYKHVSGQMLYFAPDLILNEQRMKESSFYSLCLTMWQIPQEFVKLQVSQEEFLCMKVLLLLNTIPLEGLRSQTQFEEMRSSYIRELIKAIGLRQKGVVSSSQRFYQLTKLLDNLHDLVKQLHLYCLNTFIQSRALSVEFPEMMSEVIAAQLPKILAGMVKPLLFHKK
Estrogen receptor beta (Homo sapiens), sequence (Q92731 whole entry, looked up): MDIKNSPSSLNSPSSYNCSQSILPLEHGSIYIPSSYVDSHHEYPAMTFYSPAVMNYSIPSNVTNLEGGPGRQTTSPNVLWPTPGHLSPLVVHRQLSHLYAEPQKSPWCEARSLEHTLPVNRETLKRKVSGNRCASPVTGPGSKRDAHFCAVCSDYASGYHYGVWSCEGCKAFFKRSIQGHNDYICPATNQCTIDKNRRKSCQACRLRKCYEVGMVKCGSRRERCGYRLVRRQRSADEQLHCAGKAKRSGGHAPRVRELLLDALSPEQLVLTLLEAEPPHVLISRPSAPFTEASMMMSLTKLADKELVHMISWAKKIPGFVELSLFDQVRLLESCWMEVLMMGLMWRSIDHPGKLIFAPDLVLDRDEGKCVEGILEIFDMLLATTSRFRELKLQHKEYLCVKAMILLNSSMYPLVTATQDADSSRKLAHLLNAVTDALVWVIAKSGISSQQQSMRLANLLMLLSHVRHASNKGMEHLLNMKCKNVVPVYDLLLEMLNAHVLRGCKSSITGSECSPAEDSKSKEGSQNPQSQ
Thyrotropin-releasing hormone receptor (Homo sapiens), sequence (P34981 whole entry, looked up): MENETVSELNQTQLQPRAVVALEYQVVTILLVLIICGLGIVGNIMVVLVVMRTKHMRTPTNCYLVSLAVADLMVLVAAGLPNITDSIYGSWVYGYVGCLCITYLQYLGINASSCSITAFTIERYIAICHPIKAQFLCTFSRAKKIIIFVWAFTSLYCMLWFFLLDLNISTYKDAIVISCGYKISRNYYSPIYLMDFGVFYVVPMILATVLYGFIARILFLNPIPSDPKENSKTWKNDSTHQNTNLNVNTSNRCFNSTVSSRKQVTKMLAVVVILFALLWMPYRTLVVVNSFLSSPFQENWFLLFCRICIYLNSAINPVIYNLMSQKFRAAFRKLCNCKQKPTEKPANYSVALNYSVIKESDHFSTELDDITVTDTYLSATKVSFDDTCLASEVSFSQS
Thyrotropin receptor (Homo sapiens), sequence (P16473 whole entry, looked up): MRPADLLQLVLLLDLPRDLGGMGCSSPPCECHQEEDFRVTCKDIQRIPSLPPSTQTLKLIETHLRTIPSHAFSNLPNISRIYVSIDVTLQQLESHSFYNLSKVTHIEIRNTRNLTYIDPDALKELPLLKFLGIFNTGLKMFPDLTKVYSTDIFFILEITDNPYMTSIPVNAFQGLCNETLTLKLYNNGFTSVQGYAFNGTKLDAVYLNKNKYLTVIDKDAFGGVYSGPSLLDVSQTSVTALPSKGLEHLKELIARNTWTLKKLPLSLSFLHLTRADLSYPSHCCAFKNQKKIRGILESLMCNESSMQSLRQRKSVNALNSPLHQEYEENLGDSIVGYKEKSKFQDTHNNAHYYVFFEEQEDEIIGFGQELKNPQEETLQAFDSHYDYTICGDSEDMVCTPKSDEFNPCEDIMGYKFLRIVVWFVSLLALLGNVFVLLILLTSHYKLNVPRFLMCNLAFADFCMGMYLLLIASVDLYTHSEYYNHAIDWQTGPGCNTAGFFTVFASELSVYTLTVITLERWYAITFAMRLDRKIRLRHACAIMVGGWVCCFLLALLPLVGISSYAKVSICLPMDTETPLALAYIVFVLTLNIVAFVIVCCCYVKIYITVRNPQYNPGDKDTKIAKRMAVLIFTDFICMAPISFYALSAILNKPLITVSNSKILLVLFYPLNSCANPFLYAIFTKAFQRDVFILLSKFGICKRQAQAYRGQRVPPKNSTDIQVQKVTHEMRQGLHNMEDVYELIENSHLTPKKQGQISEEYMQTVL

Consider `CCCCOCCOCCOC(=O)CCCCC(=O)OCCOCCOCCCC`, for which the Potency result in assay [1], in assay [2], in assay [3], in [4], in assay [5] and in [6] was “inactive” each time. The Potency entry in [7], in assay [10], in assay [11], in [12], in assay [13] and in assay [14] was “inactive” in each case. In assay [17], the Potency entry was “inactive”. Besides, the outcome in assay [8], in assay [9], in assay [15] and in [16] was inactive.

With `C[C@@H]1O[C@@H](OC[C@H]2O[C@@H](Oc3c(-c4ccc(O)c(O)c4)oc4cc(O)cc(O)c4c3=O)[C@H](O)[C@@H](O)[C@@H]2O)[C@H](O)[C@H](O)[C@H]1O`, the Potency entry in assay [1], in [2], in assay [3], in assay [4], in [5] and in assay [18] was “inactive” each time. The Potency result in assay [6], in assay [11], in assay [19], in assay [12], in assay [13] and in [14] was “inactive” in each case. In assay [17], the Potency entry was “inactive”. Moreover, the call in assay [8], in assay [9], in assay [15] and in assay [16] was inactive. Moreover, in assay [10], the Potency is 54.9 µM (active).

With `CCCCC(CC)C(=O)OCCOCCOCCOC(=O)C(CC)CCCC` (configuration not stated), the Potency result in assay [1], in assay [2], in assay [3], in [4], in assay [5] and in [18] was “inactive” each time. The Potency result in assay [6], in [7], in assay [10], in assay [11], in [12] and in assay [13] was “inactive” in each case. The Potency entry in [14] and in assay [17] was “inactive” throughout. Moreover, the compound was called inactive in assay [8], in [9], in assay [15] and in assay [16].

As to `CCc1ccccc1O`, the Potency result in assay [1], in assay [2], in assay [3], in [4], in assay [5] and in assay [6] was “inactive” throughout. Moreover, the Potency result in assay [7], in [10], in [11], in assay [19], in [12] and in assay [13] was “inactive” in each case. The Potency result in [20], in [14] and in assay [17] was “inactive” in each case. The compound was classed as inactive in assay [8], in assay [9], in [15] and in assay [16].

Regarding `CCCCCC/C=C/CCCCCCCC(=O)O`, the Potency result in assay [1], in assay [2], in [3], in assay [4], in assay [5] and in [6] was “inactive” each time. Also, the Potency result in [7], in assay [10], in [11], in assay [12], in [13] and in assay [14] was “inactive” throughout. Moreover, the Potency result in [17] is “inactive”. Besides, the outcome in [8], in [9], in assay [15] and in assay [16] was inactive.

`Cc1cc(O)cc(C)c1Cl`: in [1], the Potency is 3.06 µM (active). Also, the Potency entry in assay [2], in assay [3], in assay [4], in assay [5], in assay [6] and in assay [10] was “inactive” throughout. Also, the Potency result in [11], in assay [19], in assay [12], in assay [13], in assay [20] and in [14] was “inactive” each time. Moreover, in assay [17], the Potency entry was “inactive”. Further, the compound was classed as inactive in assay [8], in assay [9], in assay [15] and in assay [16].

As for `O=C1CCCCC1`, the Potency entry in assay [1], in assay [2], in [3], in [4], in assay [5] and in [18] was “inactive” throughout. The Potency result in assay [6], in assay [10], in assay [11], in assay [12], in assay [13] and in [14] was “inactive” each time. Further, the Potency entry in assay [17] is “inactive”. In addition, the outcome in assay [15] and in assay [16] was inactive.

Consider `NCCNCCNCCNCCN`, for which the Potency entry in [1], in assay [2], in assay [3], in assay [4], in assay [5] and in assay [18] was “inactive” throughout. The Potency entry in assay [6], in assay [10], in [11], in assay [12], in assay [13] and in [20] was “inactive” each time. For the same compound, in assay [14], the Potency entry is “inactive”. For the same compound, the call in [8] and in [15] was inactive.

Values taken from PubChem BioAssay (Tox21).
